Screening results as filed in PubChem BioAssay.
Mtb bLac sens – beta-lactam sensitization of Mtb H37Rv; inhibition, % at 25 µM; M. tuberculosis H37Rv growth with meropenem, percent inhibition; 330,000 tested, 0.27% active; AID 434955; call rule not given here;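 further: growth measured after seven days incubation then overnight dye step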
GDH-TPI counter-1 – inhibits GDH-TPI coupling enzymes, artifact for Mtb FBA screen | GDH-TPI coupled enzyme counterscreen, NADH absorbance | inhibition, % at 4.8 µM | 360,000 tested, 1.2% active | AID 588335; in the data active means inhibition above about 30%
UGM FP inh – inhibitors of M. tuberculosis UDP-galactopyranose mutase; inhibition, % at 10 µM; P9WIQ1; AID 504406; purified UGM, fluorescence polarization probe displacement; 320,000 tested, 0.06% active; in the data active means inhibition above about 10%, passing the limit was not always enough
Rv3671c inh – inhibits the M. tuberculosis serine protease Rv3671c | P9WHR9 | inhibition, % at 5.96 µM | 320,000 tested, 0.048% active; in the data active means inhibition above about 38%;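 further: extracellular domain of Rv3671c used as enzyme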
Mtb FBA inh – inhibitors of M. tuberculosis fructose-bisphosphate aldolase. P9WQA3. purified M. tuberculosis FBA, fluorescence read-out. inhibition, % at 1 µM. 360,000 tested, 2.3% active. AID 588726
Target sequence (P9WQA3 whole entry, looked up): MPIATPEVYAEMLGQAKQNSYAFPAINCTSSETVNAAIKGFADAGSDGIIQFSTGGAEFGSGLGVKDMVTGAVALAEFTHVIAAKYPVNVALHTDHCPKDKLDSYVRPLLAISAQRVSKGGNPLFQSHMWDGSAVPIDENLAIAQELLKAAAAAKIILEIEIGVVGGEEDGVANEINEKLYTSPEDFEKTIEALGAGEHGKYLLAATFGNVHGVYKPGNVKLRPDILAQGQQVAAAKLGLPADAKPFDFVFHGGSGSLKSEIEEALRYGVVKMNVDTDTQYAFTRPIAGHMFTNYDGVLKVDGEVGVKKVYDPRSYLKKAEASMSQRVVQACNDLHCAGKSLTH
RecA intein inh – inhibitors of M. tuberculosis RecA intein splicing; P9WHJ3; cell-free RecA intein splicing, fluorescence; inhibition, % (test concentration not listed); 290,000 tested, 0.75% active; AID 2221; in the data active means inhibition above about 30%
Mtb FBA confirm – Mtb FBA inhibition, confirmed | shares compounds with Mtb FBA inh | purified M. tuberculosis FBA, fluorescence read-out | inhibition, % at 1 µM | 5,600 tested, 78% active
GDH-TPI counter-2 – inhibits GDH-TPI coupling enzymes, flagging Mtb FBA hits; 5,600 tested, 81% active; shares compounds with Mtb FBA inh; GDH-TPI coupled enzyme counterscreen, fluorescence; inhibition, % at 1 µM; AID 652141; in the data active means inhibition above about 10%
A number is an active result; . = inactive; / = no result given; + = active, no number. An excerpt weighted towards active compounds, which were near 4% of everything screened. Unless noted, no stated cut-off is given here; in the data, active means inhibition above about 27%; inactive means the rest.

SMILES | Mtb bLac sens | GDH-TPI counter-1 | UGM FP inh | Rv3671c inh | Mtb FBA inh | RecA intein inh | Mtb FBA confirm | GDH-TPI counter-2
Cc1ccc(C)c(C(=O)COC(=O)Cn2c(C)csc2=O)c1 | . | . | . | . | . | . | / | /
CS(=O)(=O)NN1C(=O)c2ccccc2NC12CCCC2 | . | . | . | . | 35 | . | 131 | 107
COc1ccc2c(c1)C(=O)CC(O)(C(F)F)O2 (stereo unspecified) | . | . | . | . | 30.7 | . | 72.2 | 52.8
CCOC(=O)c1ccc(CC(=O)c2ccc(O)cc2O)o1 | . | . | . | . | . | . | / | /
CC[C@H](C)[C@H]1O[C@]2(CC[C@@H]1C)C[C@@H]1C[C@@H](CC=C(C)[C@@H](O[C@H]3C[C@H](OC)[C@@H](O[C@H]4C[C@H](OC)[C@@H](O)[C@H](C)O4)[C@H](C)O3)[C@@H](C)C=CC=C3CO[C@@H]4[C@H](O)C(C)=C[C@@H](C(=O)O1)[C@]34O)O2 | . | . | . | . | . | / | / | /
COc1ccc2c(c1)cc(C(=O)N[C@H](C(=O)N1CCC(C(=O)O)CC1)C(C)C)n2C | . | . | . | . | 65 | . | 120 | 99
O=C(N/N=C/c1cccc([N+](=O)[O-])c1)c1ccc2nc[nH]c2c1 | . | . | . | . | . | . | / | /
COc1ccc2[nH]c(=O)c(-c3noc(-c4ccccc4)n3)cc2c1 | . | . | . | . | 32 | . | 165 | 117
Cc1csc(SC(C)C(=O)NCC2CCCO2)n1 (stereo unspecified) | . | . | . | . | . | . | / | /
Cc1ccc(-c2cc(C(=O)Nc3cccnc3)c3ccccc3n2)s1 | . | . | . | . | 42 | . | 59 | 43
O=C(O)c1cc(-c2ccc(/C=C3/SC(=S)N(Cc4ccccc4)C3=O)o2)ccc1Cl | / | . | / | / | . | / | / | /
COC(=O)c1ccc(N/C=C/C(=O)c2ccc(OC)c(OC)c2)cc1 | . | . | . | . | . | . | / | /
c1ccc2nc(-c3nc4ccccc4o3)ccc2c1 | / | . | . | . | 69 | . | 118 | 104
N#Cc1nc(-c2ccc(OCc3ccccc3)cc2)oc1NCc1cccnc1 | . | . | . | . | . | . | / | /
COc1ccc2oc(C(=O)OCC(=O)NC(C)c3ccccc3)c(C)c2c1 (stereo unspecified) | . | . | . | . | 39 | . | 127 | 85
COc1ccc2oc(-c3ccccc3)cc(=O)c2c1 | / | . | / | / | 78.8 | / | 133.9 | 100.1
CCC(=O)NCCNc1nc2cc(C)c(C)cc2cc1C#N | . | . | . | . | 53 | . | . | .
CCN(CC(=O)NCc1cccs1)CC(=O)Nc1cccc(S(N)(=O)=O)c1 | . | . | / | . | . | / | / | /
CC1CN(Cc2c(O)ccc3c(=O)c(-c4ccccc4Cl)coc23)CC(C)O1 (stereo unspecified) | . | . | . | . | 57 | . | 105 | 87
Cc1ccc(C(=O)NCCNC(=O)c2ccccn2)cc1 | . | . | . | . | . | . | / | /
CCOC(=O)c1cnn(-c2cc(C)nc3c(-c4ccccc4)c(C)nn23)c1N | . | . | . | . | . | . | / | /
O=C1Nc2ncccc2OC1CCCl (stereo unspecified) | . | . | . | . | . | . | / | /
COc1ccc(/C=N\NC(=O)CNC(=O)C2COc3ccccc3O2)cc1[N+](=O)[O-] (stereo unspecified) | . | . | . | . | . | . | / | /
CCOC(=O)c1oc2nc(C)c3c(c2c1N)CC(C)(C)OC3 | . | . | . | . | 34.0 | . | 100.4 | 75.2
CCc1cc2c(=O)c(-c3cscn3)coc2c(CN(C)C)c1O | . | . | . | . | 41.0 | . | 161.1 | 124.8
SMILES | Mtb bLac sens | GDH-TPI counter-1 | UGM FP inh | Rv3671c inh | Mtb FBA inh | RecA intein inh | Mtb FBA confirm | GDH-TPI counter-2
CC1(C(=O)NCCCN2CCCC2=O)CCN1CCc1ccccc1 (stereo unspecified) | / | . | / | / | . | / | / | /
COCCn1c(-c2ccc3ccccc3c2)nc2c1c(=O)[nH]c(=O)n2CC(C)C | . | . | . | . | 73 | . | 98 | 83
CCOC(=O)Cc1cc(-c2ccc(O)cc2)nc2ccc3ccccc3c12 | . | . | . | . | . | . | / | /
Cc1c(OC(C)C(=O)N2C[C@H]3C[C@@H](C2)c2cccc(=O)n2C3)ccc2c3c(c(=O)oc12)CCC3 (stereo partly specified) | . | . | . | . | . | . | / | /
Cc1c(OCc2nn[nH]n2)ccc2c(-c3ccccc3)cc(=O)oc12 | . | . | . | . | . | . | / | /
COc1ccc2oc(=O)c(C(=O)N3CCN(C(=O)c4ccco4)CC3)cc2c1 | . | . | . | . | 34 | . | 115 | 76
O=C(COc1ccc([N+](=O)[O-])cc1)NNC(=O)Nc1cccc(F)c1 | . | . | . | . | . | . | / | /
CC(=O)c1cccc(NC(=O)Cn2cnc(S(=O)(=O)N3CCC(C)CC3)c2)c1 | . | . | . | . | . | . | / | /
C[C@H](CO)N1C[C@H](C)[C@@H](CN(C)C(=O)Nc2ccc(C(F)(F)F)cc2)Oc2ccc(NC(=O)Cc3ccccc3)cc2C1=O | . | . | . | . | . | / | / | /
COc1cccc(N2CCN(C(=O)C3CCN(S(=O)(=O)c4ccc5c(c4)CC(C)N5C(C)=O)CC3)CC2)c1 (stereo unspecified) | . | . | . | . | . | . | / | /
COc1ccc2[nH]c(C(=O)NCc3ccc4c(c3)OCO4)cc2c1 | . | . | . | . | 39 | . | . | .
COc1ccc(OC)c(-c2nnc(-c3ccc(C)o3)o2)c1 | . | . | . | . | 103.3 | . | 101.1 | 83.6
CC(=O)Nc1cccc(-c2cn3ccc(C)cc3n2)c1 | . | . | . | . | 50 | . | + | +
Cc1ccc(C)c(-n2c3nc(=O)n(C)c(=O)c-3cc3ccccc32)c1 | . | . | . | . | 100 | . | + | +
CC(=O)Nc1ccc(S(=O)(=O)C(C#N)c2nc3ccccc3nc2NCCN2CCOCC2)cc1 (stereo unspecified) | . | . | . | . | 55.6 | . | 72.8 | 61.7
Nc1cc(Cl)ccc1C(=O)OCC(=O)N1CCCC1 | . | . | . | . | 59 | . | 93 | 84
CCS(=O)(=O)c1ccc2c(c1)NC(=O)C(CCCl)O2 (stereo unspecified) | . | . | . | . | 77.6 | . | 140.1 | 112.0
CCc1ccc2oc(=O)cc(CN3CCCCC3)c2c1 | . | . | . | . | . | . | / | /
COC(=O)c1cc2cc(OC)ccc2n1C | . | . | . | . | . | / | / | /
CCCc1c(C(=O)N/N=C/C(C)=C/c2ccccc2)nnn1-c1nonc1N | . | . | . | . | . | . | / | /
O=C(Oc1ccc2ccc(=O)oc2c1)c1ccccc1 | . | . | . | . | 63 | . | 50 | 41
COC(=O)C(C)Oc1ccc(-c2nccc(-c3ccccn3)n2)cc1 (stereo unspecified) | . | . | . | . | 110 | . | 68 | 60
CCOC(=O)c1ccc(S(=O)(=O)N2CCN(C/C=C/c3ccccc3)CC2)cc1 | . | . | . | . | . | / | / | /
CCN(CC)C(=O)C1=C(C)N(Cc2ccc(C(C)(C)C)cc2)C(=O)C(CC(=O)NC2CC2)C1 (stereo unspecified) | / | . | / | / | . | / | / | /
Cc1cc2[nH]c(=O)cc(-c3ccccc3)n2n1 | . | . | . | . | 34 | . | 153 | 120
COc1ccc(COCC(O)CN2CCN(S(=O)(=O)c3ccc(C(C)C)cc3)CC2)cc1 (stereo unspecified) | . | . | . | . | . | / | / | /
